Data on 40 molecules can be found in PubChem BioAssay AID624496 (National Center for Advancing Translational Sciences (NCATS), 2012).

Molecules are shown by their SMILES. Records with an inconclusive call do not appear. Active and inactive are the calls of the source. Calls come from the whole dose curve; as a rule, active = well fitted inhibition curve with a large enough effect; inconclusive = small, poorly fitted or top-dose-only effect, or another doubt; inactive = no such curve, though single readings can be large or run the other way.

Chain of D(2) dopamine receptor (Homo sapiens) (P14416 whole entry, looked up): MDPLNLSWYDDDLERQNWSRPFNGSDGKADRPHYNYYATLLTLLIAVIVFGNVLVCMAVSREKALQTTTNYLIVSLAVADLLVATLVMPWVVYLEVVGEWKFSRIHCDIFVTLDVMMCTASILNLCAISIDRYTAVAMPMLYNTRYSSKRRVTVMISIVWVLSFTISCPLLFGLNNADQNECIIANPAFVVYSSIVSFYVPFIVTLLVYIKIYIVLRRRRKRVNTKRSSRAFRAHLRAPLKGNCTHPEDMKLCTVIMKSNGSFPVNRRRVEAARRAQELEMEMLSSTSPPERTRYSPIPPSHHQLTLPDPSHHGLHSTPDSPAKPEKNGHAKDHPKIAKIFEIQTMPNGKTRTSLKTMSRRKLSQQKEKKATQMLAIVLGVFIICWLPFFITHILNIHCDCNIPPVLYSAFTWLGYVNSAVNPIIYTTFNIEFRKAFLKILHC

This test deals with D(2) dopamine receptor (Homo sapiens) (UniProt P14416). Description: HTS Assay for Allosteric Antagonists of the Human D2 Dopamine Receptor: SAR in Primary Assay. The settings on record: HEK293 T-REx D2 cells, calcium flux, dopamine EC80 antagonism; activity, negative = inhibition: at 41.8 µM (top of the series) unless noted. An excerpt:
Dopamine receptors (DARs) are involved in the etiology and/or therapy of a number of neuropsychiatric and endocrine disorders. For instance, all receptor-based antiparkinsonian drugs work via stimulating the D2 DAR subtype whereas all FDA-approved antipsychotic agents are antagonists of this receptor. […] There are three different types of allosteric modulators that we are seeking, two of which will stimulate or augment receptor signaling, allosteric agonists and potentiators, while the third, allosteric antagonists, will attenuate receptor signaling. The present project is looking for compound antagonism after an EC80 addition of dopamine by tracking calcium flux in a […], inducible Hek293 Trex D2 cell line, which act through an allosteric site. NIH Chemical Genomics Center [NCGC] NIH Molecular Libraries Probe Centers Network [MLPCN] MLPCN Grant: NS064831 Assay Submitter (PI): David Sibley
Freshly passaged cells are plated in 1536 well black, clear bottom plates at a density of 4000 cells/well in 3 ul of complete media containing 1x tetracycline inducer. After an overnight incubation at 30 deg C in 5% CO2, cells are loaded with 2 ul of the no wash Calcium Assay Kit (ABD Bioquest) and incubated at room temperature for 30 to 90 minutes. Agonist read: A 10 cycle (1 second/cycle) baseline measurement is taken and then the FDSS online 1536 pintool delivers 23 nl of compound library (as well as dopamine controls) to the plate. The plate is measured for kinetically at 1 cycle/sec for 180 seconds. Following the 180 second read, 1 ul of an EC80 (negative modulation assay) is delivered by an onboard pipette head. Measurements are taken kinetically for an additional 180 seconds.
Turning to `CN(C)CCCNC(=O)c1ccc2c(c1)N(C)C(=O)c1ccccc1S2=O` (stereo not given), the activity, negative = inhibition was -85.7% [at 4.65 µM] (active). Take `CN1C(=O)c2ccccc2[S@](=O)c2ccc(C(=O)NCCc3cccs3)cc21`: the Potency is 280 nM (active). Same read-out and setting: to `CCN1C(=O)c2ccccc2S(=O)c2ccc(C(=O)NCc3ccc(C#N)cc3)cc21` (stereo not given) belongs 141 nM (active). In the case of `CN1C(=O)c2ccccc2S(=O)c2ccc(C(=O)NCc3cccnc3)cc21` (stereo not given), the activity, negative = inhibition was -114% [at 4.65 µM] (active). Consider `CCN1C(=O)c2ccccc2[S@](=O)c2ccc(C(=O)NCc3ccc(C#N)cc3)cc21`, for which the Potency was 223 nM (active). On to `CCN1C(=O)c2ccccc2S(=O)c2ccc(C(=O)OCc3ccc(OC)cc3)cc21` (stereo not given), for which the “activity, negative = inhibition” value was -13.9% (inactive).

`CCN1C(=O)c2ccccc2S(=O)c2ccc(C(=O)NCc3ccc(C(F)(F)F)cc3)cc21` (stereo not given): the Potency was 141 nM (active). On the same count and under the same terms, to `CCN1C(=O)c2ccccc2S(=O)c2ccc(C(=O)NC(C)c3ccccc3)cc21` (stereo not given) belongs 353 nM (active). As to `CCN1C(=O)c2ccccc2S(=O)c2ccc(C(=O)NCc3ccccc3OC)cc21` (stereo not given), the activity, negative = inhibition was -21.4% (active). On the same count and under the same terms, to `COc1ccc(CNC(=O)c2cccc(N3C(=O)c4ccccc4C3=O)c2)cc1` belongs -114%.

Regarding `COc1ccc(CNC(=O)c2ccc3c(c2)NC(=O)c2ccccc2S3=O)cc1` (stereo not given), the Potency is 141 nM (active). Still for that read-out and setting: in the case of `CCN1C(=O)c2ccccc2[S@](=O)c2ccc(C(=O)N[C@H](C)c3ccc4ccccc4c3)cc21` it was 70.5 nM (active); in that of `CN1C(=O)c2ccccc2[S@@](=O)c2ccc(C(=O)NCCc3cccs3)cc21`, 88.7 nM (active); in that of `CCN1C(=O)c2ccccc2Sc2ccc(C(=O)NCc3ccc(OC)cc3)cc21`, 887 nM (active).

For the molecule `COc1ccc(NC(=O)c2ccc3c(c2)N(C)C(=O)c2ccccc2S3=O)cc1` (stereo not given), the Potency was 11200 nM (active). The same measure, in the same setting: in the case of `CN1C(=O)c2ccccc2S(=O)c2ccc(C(=O)NCc3cccc(Cl)c3)cc21` (stereo not given) it was 280 nM (active); in that of `CCN1C(=O)c2ccccc2S(=O)c2ccc(C(=O)NCc3ccc(S(C)(=O)=O)cc3)cc21` (stereo not given), 560 nM (active).

With `CCN1C(=O)c2ccccc2S(=O)c2ccc(C(=O)NCc3ccc(C(C)(C)C)cc3)cc21` (stereo not given), the Potency was 353 nM (active). With `CCN1C(=O)c2ccccc2S(=O)c2ccc(C(=O)NCc3cc(OC)c(OC)c(OC)c3)cc21` (stereo not given), the activity, negative = inhibition is 23.4%. In the case of `CCN1C(=O)c2ccccc2S(=O)(=O)c2ccc(C(=O)NCc3ccc(OC)cc3)cc21`, the activity, negative = inhibition was -113%.

For the molecule `CCN1C(=O)c2ccccc2S(=O)c2ccc(C(=O)N(C)Cc3ccc(OC)cc3)cc21` (stereo not given), the activity, negative = inhibition was -112% [at 4.65 µM]. For `CCN1C(=O)c2ccccc2S(=O)c2ccc(C(=O)NCc3ccccc3)cc21` (stereo not given), the Potency was 705 nM (active). With `CN1C(=O)c2ccccc2[S@](=O)c2ccc(C(=O)NCc3ccc(Br)cc3)cc21`, the Potency was 70.5 nM (active).

On to `CCN1C(=O)c2ccccc2S(=O)c2ccc(C(=O)NCc3ccc(SC)cc3)cc21` (stereo not given), for which the Potency is 223 nM (active).

On to `CN1C(=O)c2ccccc2S(=O)c2ccc(C(=O)NCc3ccc(Cl)cc3)cc21` (stereo not given), for which the Potency is 353 nM (active). Same read-out and setting: in the case of `COc1ccc(CNC(=O)c2ccc3c(c2)N(Cc2ccccc2)C(=O)c2ccccc2S3=O)cc1` (stereo not given) it was 88.7 nM (active); in that of `CN1C(=O)c2ccccc2S(=O)c2ccc(C(=O)Nc3ccccc3)cc21` (stereo not given), 280 nM (active).

For the molecule `CCN1C(=O)c2ccccc2S(=O)c2ccc(C(=O)Nc3ccc(OC)cc3)cc21` (stereo not given), the Potency was 887 nM (active). On the same count and under the same terms, in the case of `CCN1C(=O)c2ccccc2S(=O)c2ccc(C(=O)NCc3ccc(OC)cc3)cc21` (stereo not given) it was 88.7 nM (active); in that of `CCN1C(=O)c2ccccc2S(=O)c2ccc(C(=O)NCc3ccc4c(c3)OCO4)cc21` (stereo not given), 112 nM (active).

As to `CCN1C(=O)c2ccccc2[S@](=O)c2ccc(C(=O)NCc3ccc(F)cc3)cc21`, the Potency was 353 nM (active). Still for that read-out and setting: to `CN1C(=O)c2ccccc2[S@](=O)c2ccc(C(=O)NCc3cccnc3)cc21` belongs 177 nM (active); to `CN1C(=O)c2ccccc2S(=O)c2ccc(C(=O)NCc3ccccn3)cc21` (stereo not given), 223 nM (active).

With `CCCN1C(=O)c2ccccc2S(=O)c2ccc(C(=O)NCc3ccc(OC)cc3)cc21` (stereo not given), the Potency is 1770 nM (active).

Turning to `COc1ccc(CNC(=O)c2ccc3c(c2)C(=O)c2ccccc2C3=O)cc1`, the activity, negative = inhibition is -113%. Take `CN1C(=O)c2ccccc2S(=O)c2ccc(C(=O)NCc3ccc(Br)cc3)cc21` (stereo not given): the Potency is 70.5 nM (active). Still for that read-out and setting: in the case of `CCN1C(=O)c2ccccc2S(=O)c2ccc(NC(=O)Cc3ccc(OC)cc3)cc21` (stereo not given) it was 705 nM (active). As to `CCN1C(=O)c2ccccc2S(=O)c2ccc(C(=O)NCc3ccc(C)cc3)cc21` (stereo not given), the activity, negative = inhibition came out at 5.87% [at 4.65 µM].

For `COc1ccc(CNC(=O)c2ccc3c(c2)N(C)C(=O)c2ccccc2S3=O)cc1` (stereo not given), the Potency is 112 nM (active). `CCN1C(=O)c2ccccc2[S@](=O)c2ccc(C(=O)N[C@H](C)c3ccc(Br)cc3)cc21`: the Potency is 8870 nM (active).
